This is an account of results in PubChem BioAssay (NCI).

The panel holds about 83,000 compounds, 20% with a hit somewhere; the sample as a whole holds those more often.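 In brief: 96-well plates, 48 h treatment, single concentration, percent growth endpoint.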 Values without a mark were called inactive. Calls of active or inactive are those of the source. Rule for the calls: active = growth percent below 10; inactive = the rest.

What all share (experiment): NCI-60 one-dose screen, 48 h (100 = growth as untreated, 0 = no growth, -100 = all killed)
Holding throughout (details): 10 µM unless noted

Assay [1] concerns DU-145 prostate.
In assay [2] the test system is K-562 leukemia.
Assay [3] relates to MALME-3M melanoma.
Assay [4] has as its system MDA-MB-231 breast.
For assay [5], the system named is RXF 393 renal.
Assay [6] relates to SF-268 CNS.
For assay [7], the system named is SF-295 CNS.
Assay [8] concerns SF-539 CNS.
Assay [9] has as its system UACC-257 melanoma.
Assay [10] has as its system M14 melanoma.
Assay [11] relates to HCT-15 colon.
For assay [12], the system named is HT29 colon.
Assay [13] concerns SNB-75 CNS.
Assay [14] has as its system SNB-19 CNS.
Assay [15] deals with U251 CNS.
In assay [16] the test system is PC-3 prostate.
The test system of assay [17] is SK-MEL-5 melanoma.
The subject of assay [18] is UACC-62 melanoma.
For assay [19], the system named is LOX IMVI melanoma.
For assay [20], the system named is SK-MEL-28 melanoma.

For `CCCCCCNC(=O)Oc1ccc(/C(=C(\C)c2ccc(Cl)cc2)c2ccc(OCCN(CC)CC)cc2)cc1`, the growth in assay [1] is 73.5%; in assay [2], 2.67% (active); in assay [3] it was 49.3%; in [4], 65%; in [5], 49.7%; in assay [6], 62%. Besides, the growth in [7] is 84.9%; in assay [8] it was 72.3%; in [9], 6.29% (active); in assay [10] it was -4.87% (active); in assay [11], 1.93% (active); in [12] it was -14.2% (active). Further, the growth in assay [13] is 77.2%; in assay [14] it was 74.5%; in assay [15], 41.7%; in assay [16], 56.7%; in assay [17] it was 51.9%; in assay [18] it was 73.3%. Also, the growth was 44.2% in assay [19] and 66% in assay [20].

For `CNCCCC12CCC(c3ccccc31)c1ccccc12`, the growth in [1] is 103%; in [2] it was 80.6%; in assay [3], 82.6%; in assay [4] it was 80.2%; in [5], 61.7%; in assay [6], 92.5%. Also, the growth in assay [7] is 100%; in [8], 99.2%; in assay [9], 95.9%; in [10] it was 80.4%; in assay [11], 95.4%; in [12], 60.4%. In addition, the growth was 60.2% in [13]; 91.5% in [14]; 81.1% in assay [15]; 71.9% in assay [16]; 75.3% in assay [17]; 90.9% in assay [18]. The growth in [19] was 79.6%; in assay [20], 87.4%.

With `CNCCCNc1nc2ccccc2c2c(=O)c3cc(F)ccc3sc12`, the growth in [1] is 2.57% (active); in [2], -38.7% (active); in assay [3], 84.2%; in assay [4], -53.7% (active); in [5], 45.6%; in [6], 51.5%. Further, the growth in assay [7] is 81.5%; in [8], 1.04% (active); in assay [9], 91.6%; in assay [10], -53.2% (active); in assay [11], 3.52% (active); in [12] it was -39.7% (active). Further, the growth is 59.5% in assay [13]; 65% in assay [14]; 2.96% (active) in assay [15]; 39.6% in assay [16]; 73.7% in assay [17]; -1.88% (active) in [18]. For the same compound, the growth was -96.2% (active) in assay [19] and 50.1% in [20].

As to `COc1ccc(OC)c(/C=C2\Oc3cc(OCCN4CCC(Cc5ccccc5)CC4)ccc3C2=O)c1`, the growth in assay [1] is 97.3%; in assay [2], 20.7%; in [3], 92.6%; in assay [4], 82.9%; in assay [5], 55.5%; in assay [6], 85.1%. Besides, the growth in [7] is 102%; in [8], 87%; in assay [9], 101%; in [10], 77.2%; in assay [11] it was 24.3%; in assay [12], 21.4%. Also, the growth in [13] was 72.6%; in assay [14] it was 98.8%; in assay [15], 81.2%; in assay [16], 78%; in assay [17], 75.2%; in [18], 92.8%. Besides, the growth in assay [19] was 56.1%; in assay [20], 89.5%.

In the case of `CCN(CC)Cc1cc(Nc2c3ccc(Cl)cc3nc3ccc(OC)cc23)ccc1O`, the growth in assay [1] is 62.6%; in [2], 3.14% (active); in assay [3], 112%; in [4], 45.7%; in assay [5], -12.6% (active); in assay [6] it was 43.9%. Also, the growth in assay [7] is 72.5%; in [8] it was 58.7%; in [9], -39.4% (active); in [10], -67.5% (active); in [11] it was 34.1%; in assay [12], 11.8%. The growth in assay [13] was 103%; in assay [14], 57.2%; in assay [15], 57%; in assay [16], 78%; in [17] it was 85.5%; in [18], 103%. Moreover, the growth in assay [19] was 24.9%; in [20], -5.73% (active).

Regarding `Cc1oc2nc[nH]c(=O)c2c1C(=O)/C=C/c1ccc(Br)cc1`, the growth in assay [1] is 5.67% (active); in assay [2], 10.8%; in assay [3] it was 24.5%; in [4], 16.1%; in assay [5] it was 4.34% (active); in assay [6] it was 5.39% (active). The growth in [7] was 14.2%; in assay [8], -9.63% (active); in [9], 32.7%; in assay [10], 15.4%; in [11] it was -27.4% (active); in assay [12] it was 15.3%. Moreover, the growth is -2.44% (active) in assay [13]; 23.5% in assay [14]; 12% in [15]; 25.5% in [16]; 8.55% (active) in assay [17]; 13.2% in [18]. Besides, the growth was -90.6% (active) in assay [19] and 23.9% in [20].

As for `CCCCn1c(-c2ccc(-c3nc(-c4ccc(Cl)cc4)no3)cc2)nc(-c2ccccc2)c1-c1ccccc1`, the growth in assay [1] was 93.4%; in [2], 58.9%; in assay [3], 92%; in [4] it was 79.9%; in assay [5] it was 101%; in assay [6] it was 95.5%. Also, the growth in [7] is 79%; in assay [8], 85.5%; in assay [9], 97.8%; in assay [10], 94.4%; in assay [11], 77.2%; in [12], 90.2%. Further, the growth in assay [13] was 80.5%; in assay [14], 83.5%; in assay [15] it was 87%; in assay [16], 70.4%; in assay [17] it was 97.9%; in assay [18] it was 71.5%. In addition, the figures for the growth in assay [19] and in assay [20] were 31.3% and 90.8%, respectively.

As for `COc1ccc(OC)c(/C=C/C(=O)N/N=C/c2ccc(Cl)cc2)c1`, the growth is 14.8% in assay [1]; 14% in [2]; 54.1% in [3]; 28.1% in [4]; -19.8% (active) in assay [5]; 33.2% in [6]. Also, the growth in assay [7] is 31.8%; in assay [8], -43.2% (active); in [9] it was 53%; in [10], -34.4% (active); in [11], 29.4%; in assay [12], 6.49% (active). For the same compound, the growth in assay [13] was 44%; in assay [14], 22.6%; in assay [15] it was 18.4%; in assay [16] it was 26.2%; in assay [17], 30.6%; in assay [18], 42.1%. Further, the growth was 36.7% in assay [19] and 38.8% in [20].

`CCCCN(C)N=Nc1ccc(C(N)=O)cc1`: the growth is 113% in [1]; 116% in assay [2]; 111% in assay [3]; 106% in assay [4]; 150% in [5]; 108% in assay [6]. The growth was 101% in [7]; 107% in assay [8]; 105% in assay [9]; 102% in [10]; 114% in [11]; 107% in assay [12]. Moreover, the growth is 97.3% in [13]; 105% in assay [14]; 108% in [15]; 103% in assay [16]; 108% in assay [17]; 98.7% in [18]. The growth is 107% in [19] and 104% in [20].

Take `COc1cccc(-c2nc(-c3ccc(NC(=O)OC(C)C)cc3)[nH]c2-c2ccnc(Br)c2)c1`: the growth in [1] was 36%; in assay [2] it was 6.01% (active); in [3], 21.8%; in assay [4], 37.3%; in [5], -33.9% (active); in assay [6], 40.5%. In addition, the growth in assay [7] was -35.6% (active); in [8] it was 10.5%; in assay [9], 45.3%; in assay [10], 29.9%; in assay [11], 4.09% (active); in [12], 18.3%. In addition, the growth in assay [13] is 23.6%; in [14], 40.3%; in assay [15], 32.7%; in assay [16], 17.5%; in assay [17], 21.9%; in assay [18], 9.86% (active). Besides, the growth in assay [19] is 2.73% (active); in assay [20] it was 37.7%.

In the case of `O=C1NC(=O)C(c2ccccc2)(c2ccccc2)N1Cc1cn(-c2c3ccccc3nc3ccccc23)nn1`, the growth in assay [1] was 91.2%; in [2] it was 39.2%; in assay [3], 104%; in assay [4] it was 73.1%; in assay [5], 85.6%; in assay [6] it was 89.3%. Further, the growth in [7] is 99%; in assay [8], 98.5%; in [9], 89.1%; in assay [10] it was 96.2%; in assay [11], 59.9%; in assay [12] it was 85.3%. Moreover, the growth is 85.1% in assay [13]; 89.4% in [14]; 91.2% in [15]; 78% in assay [16]; 82.2% in assay [17]; 72.4% in [18]. The growth is 78.2% in assay [19] and 103% in [20].

For `COc1ccc2sc3c(NCCCNCCO)nc4ccccc4c3c(=O)c2c1`, the growth in assay [1] is 41%; in [2] it was -28.2% (active); in assay [3] it was 85.9%; in assay [4] it was -12.9% (active); in assay [5] it was 52.3%; in [6], 50.8%. In addition, the growth was 85.7% in assay [7]; 45.5% in assay [8]; 92.3% in assay [9]; -66.6% (active) in assay [10]; 44% in assay [11]; -39.2% (active) in assay [12]. Besides, the growth is 65.9% in assay [13]; 66.8% in assay [14]; 32.2% in assay [15]; 62.3% in assay [16]; 81.4% in [17]; 85% in assay [18]. Further, the growth in assay [19] is -99.1% (active); in assay [20] it was 70.6%.

For the compound `Cc1c(C(=O)/C=C/Nc2c(Cl)cc(S(N)(=O)=O)cc2Cl)sc2nc3ccccc3n12`, the growth is 107% in assay [1]; 105% in assay [2]; 105% in assay [3]; 102% in [4]; 115% in assay [5]; 95.4% in [6]. The growth in assay [7] was 101%; in assay [8], 96.6%; in assay [9], 105%; in [10] it was 106%; in assay [11], 105%; in [12], 108%. Besides, the growth was 93.6% in assay [13]; 99.3% in assay [14]; 107% in assay [15]; 104% in [16]; 104% in [17]; 101% in assay [18]. In addition, the growth in assay [19] was 97.3%; in [20] it was 103%.

For `CCc1cccc2c1S/C(=C/c1ccc(OC)cc1)C2=O`, the growth in [1] is 49.5%; in assay [2] it was 11.2%; in [3], 51.7%; in [4], 46.5%; in assay [5], 40.1%; in assay [6], 64.5%. The growth in [7] is 62.9%; in assay [8], 8.87% (active); in assay [9] it was 72.6%; in assay [10] it was 28.3%; in assay [11], 28.1%; in assay [12], 84.5%. Moreover, the growth is 26.6% in [13]; 45.2% in assay [14]; 41.7% in assay [15]; 33.9% in assay [16]; 57.2% in assay [17]; 31.2% in assay [18]. The growth is 40.3% in assay [19] and 59.3% in assay [20].
